40 compounds from PubChem BioAssay (EPA / NIEHS) can be followed below.

Active and inactive are the calls of the source. The calls were made as follows: active = hit-call score of the fitted dose curve at least 0.9, where 1 is the maximum; inactive = score below 0.9.

Sequence of Hepatocyte nuclear factor 3-beta (Homo sapiens) (Q9Y261 whole entry, looked up): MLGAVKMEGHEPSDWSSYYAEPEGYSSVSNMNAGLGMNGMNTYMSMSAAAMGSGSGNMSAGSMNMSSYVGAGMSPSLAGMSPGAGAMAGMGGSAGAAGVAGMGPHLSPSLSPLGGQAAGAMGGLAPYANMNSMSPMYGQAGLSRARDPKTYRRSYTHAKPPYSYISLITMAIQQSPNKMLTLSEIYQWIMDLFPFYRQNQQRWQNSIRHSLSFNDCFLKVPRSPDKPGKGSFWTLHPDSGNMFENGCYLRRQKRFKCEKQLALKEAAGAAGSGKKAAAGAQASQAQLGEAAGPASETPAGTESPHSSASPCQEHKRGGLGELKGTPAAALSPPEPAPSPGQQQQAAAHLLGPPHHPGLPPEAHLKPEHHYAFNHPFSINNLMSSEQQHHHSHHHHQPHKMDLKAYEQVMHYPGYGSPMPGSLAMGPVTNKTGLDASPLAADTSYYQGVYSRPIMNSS

This assay has as its target Hepatocyte nuclear factor 3-beta (Homo sapiens) (UniProt Q9Y261). As to the kind of experiment: ATG_FoxA2_CIS: Attagene CIS-FACTORIAL HepG2 Assay for human Forkhead box A2 (FOXA2) (AID 2282942). To be noted: HepG2 cis-reporter transcription factor activity, 24 h; actives raise or lower the signal. Here is the method: ATG_CIS is a cell-based, multiplexed-readout assay that uses HepG2, a human liver cell line, with measurements taken at 24 hours after chemical dosing in a 24-well plate.ATG_FoxA2_CIS is one of 52 assay component(s) measured or calculated from the ATG_CIS assay. It is designed to make measurements of mRNA induction, a form of inducible reporter, as detected with fluorescence intensity signals by Reverse transcription polymerase chain reaction (RT-PCR) and Capillary electrophoresis technology.Data from the assay component ATG_FoxA2_CIS was analyzed into 1 assay endpoint. This assay endpoint, ATG_FoxA2_CIS, was analyzed with bidirectional fitting relative to DMSO as the negative control and baseline of activity. Using a type of inducible reporter, measures of mRNA for gain or loss-of-signal activity can be used to understand the reporter gene at the transcription factor-level as they relate to the gene FOXA2. Furthermore, this assay endpoint can be referred to as a primary readout, because this assay has produced multiple assay endpoints where this one serves a reporter gene function. To generalize the intended target to other relatable targets, this assay endpoint is annotated to the dna binding intended target family, where the subfamily is forkhead box protein.
Human liver HepG2 cells are transiently transfected with multiple reporter transcription units (MRTUs) in 6-well plates using FuGene 6 reagent (Roche; 3 ml FuGene/1 mg DNA). The MRTU constructs are regulated by a cis-regulating element (promoter). […] A major difference between the CIS and TRANS system is that in CIS activities of endogenous TFs are measured, whereas the TRANS assay evaluates changes in activities of exogenous, chimeric NR-Gal4 proteins. […] At the end of 24 hour incubation, total RNA was isolated using TriZol reagent (Invitrogen). The isolated RNA is then reverse-transcribed using oligo(dT) primer and Mo-MLV reverse transcriptase (Invitrogen) with DNAse I (Ambion) treatment for 30 min. The one-tenth of the produced cDNA was amplified by PCR using Taq DNA polymerase (Invitrogen) and two reporter sequence-specific primers. The PCR products were fluorescently labeled by primer extension with 6-arboxyfluorescein (6-FAM) 5'-labeled reporter sequence-specific primer (2 min at 95 C, 20 s at 68 C and 10 min at 72 C) and these products were digested with 5U of HpaI (New England Biolabs) for 2h at 37 C. The fragments were purified using Qiaquick PCR columns (Qiagen), analyzed on an ABI 3130xL genetic analyzer (Applied Biosystems) with peak positions identified by using a set of X-rhodamine (ROX)-labeled MapMarker1000 molecular weight standards (BioVentures). The raw capillary electrophoresis data was processed using Attagraph software (Attagene).
With `CCCCNc1ccccc1`, the compound was called inactive.

In the case of `C=C(C)C(=O)OCCC(F)(F)C(F)(F)C(F)(F)C(F)(F)C(F)(C(F)(F)F)C(F)(F)F`, the compound was classed as inactive.

Turning to `Cc1ccc(S(=O)(=O)OCC(F)(F)C(F)(F)C(F)(F)C(F)(F)C(F)(F)C(F)F)cc1`, the compound was called inactive.

For `CCC(=O)OCCc1ccccc1`, the result was inactive.

As for `OCC(F)(F)C(F)(F)C(F)(F)C(F)F`, the compound was called inactive.

`CS(C)(=O)=O`: the call was inactive.

Regarding `N=C(N)C(F)(F)C(F)(F)C(F)(F)C(F)(F)C(F)(F)C(F)(F)C(F)(F)F`, the result was inactive.

Turning to `CCCCCCOC(=O)c1ccccc1O`, the compound was classed as inactive.

On to `COC(OC(C)=O)c1ccccc1` (stereo not given), for which the call was inactive.

For `CCCCCCC(C)OC(=O)CCCCC(=O)OC(C)CCCCCC` (stereo not given), the compound was called inactive.

In the case of `CC/C=C\CCOC(C)=O`, the call was inactive.

As to `CCCCCCCOC(=O)c1ccccc1C(=O)OCCCCCCC`, the compound was classed as inactive.

Take `O=C(O)C(F)(OC(F)(F)C(F)(OC(F)(F)C(F)(F)C(F)(F)F)C(F)(F)F)C(F)(F)F` (stereo not given): the compound was called inactive.

`CCc1ccc(C(c2ccc(CC)cc2)C(Cl)Cl)cc1`: the outcome was inactive.

Turning to `Cc1cccc(N(C)C)c1`, the compound was called inactive.

As to `COC(=O)CCC(F)(F)C(F)(F)C(F)(F)C(F)(F)F`, the compound was classed as inactive.

For the compound `NC(=O)C(F)(F)C(F)(F)C(F)(F)C(F)(F)F`, the call was inactive.

On to `FC(F)(F)C(F)(F)C(F)(F)C(F)(F)CCI`, for which the outcome was inactive.

Regarding `Cc1ccc(S(=O)(=O)NCl)cc1`, the compound was classed as inactive.

For `CC(C)(C)C(=O)CC(=O)C(F)(F)C(F)(F)C(F)(F)F`, the compound was called inactive.

In the case of `O=P(O)(O)OCCC(F)(F)C(F)(F)C(F)(F)C(F)(F)C(F)(F)C(F)(F)F`, the compound was called inactive.

With `O=S(=O)(O)c1ccc2ccccc2c1`, the outcome was inactive.

`CC(=O)Nc1ccc(N=Nc2cc(C)ccc2O)cc1`: the result was inactive.

In the case of `CC(C)=CCCC(C)CCOC(=O)C(C)C` (stereo not given), the result was inactive.

With `CC/C=C\CCOC(=O)c1ccccc1`, the compound was classed as inactive.

For `c1ccc(B(c2ccccc2)c2ccccc2)cc1`, the outcome was inactive.

Regarding `C=C(C)C(=O)OCC(F)(F)C(F)(F)C(F)(F)C(F)(F)C(F)(F)C(F)(F)C(F)(F)F`, the compound was called inactive.

As for `C#C[C@]1(O)CC[C@H]2[C@@H]3CCc4cc(OC)ccc4[C@H]3CC[C@@]21C`, the outcome was inactive.

Regarding `FC(F)(F)C(F)(F)C(F)(F)C(F)(F)C(F)(F)C(F)(F)C(F)(F)I`, the outcome was inactive.

As for `OCC(F)(F)C(F)(F)C(F)(F)C(F)(F)C(F)(F)C(F)(F)F`, the outcome was inactive.

Regarding `OCCCC(F)(F)C(F)(F)C(F)(F)F`, the call was inactive.

As to `C1COCCN1`, the result was inactive.

Take `CC(CCl)OP(=O)(OC(C)CCl)OC(C)CCl` (stereo not given): the compound was called inactive.

Take `Cc1cc(C)cc(O)c1`: the result was inactive.

Consider `OCC(F)(F)C(F)(F)C(F)(F)F`, for which the compound was classed as inactive.

For `O=C(O)C(F)(F)C(F)(F)C(F)(F)C(F)(F)C(F)(F)C(F)(F)C(F)(F)C(F)(F)Cl`, the call was inactive.

On to `O=C(O)C(F)(F)C(F)(F)C(F)F`, for which the call was inactive.

`CCCCOCCOCCOC(=O)CCCCC(=O)OCCOCCOCCCC`: the outcome was inactive.

Consider `FC(F)(I)C(F)(F)C(F)(F)C(F)(F)I`, for which the outcome was inactive.

Consider `C=CC(F)(F)C(F)(F)C(F)(F)C(F)(F)C(F)(F)C(F)(F)C(F)(F)C(F)(F)F`, for which the outcome was inactive.
